Shown are actives, neighbours in structure and some others; about 11% of the full set was active somewhere.
HPGD block – blocks human HPGD enzyme activity; P15428; purified HPGD, NADH fluorescence kinetic, PGE2 substrate; Potency, µM, for the others: at the top dose activity change, negative = inhibition, usual class: inhibitors; actives 4.3% (n = 150,000); AID 894; further: potency means the concentration at half of the fitted maximal effect
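20 nM HPGD preincubated 15 min at room temperature with compound in 50 mM Tris-HCl pH 8, 0.01% Tween 20. Started with 1 mM NAD+ and 30 uM prostaglandin E2; NADH fluorescence (360/450 nm) read 5 times over 30-s intervals, last minus first.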
PNC assembly inh – perinucleolar compartment assembly inhibition. activity change (PNC), negative = inhibition, % at 10 µM. actives 3.1% (n = 140,000). PC3M PTB-GFP, PNC prevalence imaging, 16 h; hits give low values;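 active means readout at or below -70, meaning at least 70% loss of cells showing the perinucleolar compartment, a nuclear body marking cancer cells; inconclusive means readout between -30 and a set limit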;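 further: plate controls were DMSO wells for no effect and camptothecin positive control wells for full effect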
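Compounds are pinned in duplicate onto adhered PC3M cells stably expressing GFP-tagged PTB and incubated 16 h at 37 C. Cells are then fixed, nuclei stained with Hoechst, and PNC-positive cells counted.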
ALDH1A1 block – inhibitors of human aldehyde dehydrogenase 1A1; P00352; Purified ALDH1A1, NADH fluorescence, propionaldehyde substrate; Potency, µM (doses to about 75.3 µM), for the others: top-dose activity, negative = inhibition, hits mostly inhibitors; actives 7.3% (n = 220,000); AID 1030;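 further: potency means the concentration at half of the fitted maximal effect; plate controls were no enzyme wells and a reference inhibitor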
Target sequence (P00352 whole entry, looked up): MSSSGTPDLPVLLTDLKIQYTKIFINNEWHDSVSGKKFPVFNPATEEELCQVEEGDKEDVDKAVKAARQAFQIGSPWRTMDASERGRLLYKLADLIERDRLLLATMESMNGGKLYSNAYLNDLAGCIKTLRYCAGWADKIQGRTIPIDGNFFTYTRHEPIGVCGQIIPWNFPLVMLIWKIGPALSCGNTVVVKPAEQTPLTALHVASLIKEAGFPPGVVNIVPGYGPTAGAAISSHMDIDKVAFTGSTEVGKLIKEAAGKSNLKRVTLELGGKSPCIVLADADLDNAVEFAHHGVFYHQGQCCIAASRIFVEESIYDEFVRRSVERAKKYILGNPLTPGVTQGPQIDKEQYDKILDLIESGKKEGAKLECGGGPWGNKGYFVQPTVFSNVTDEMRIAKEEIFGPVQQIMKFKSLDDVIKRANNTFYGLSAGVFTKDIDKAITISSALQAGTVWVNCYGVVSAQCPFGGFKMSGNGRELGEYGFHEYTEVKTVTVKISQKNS
Starred values were filed as active, the others as inactive; [ ] = dose if it differs, or a comment. Unless noted, the call rests on the fitted dose curve; in most records, active means well fitted inhibition curve with a large enough effect (not every such curve was filed as active); inconclusive means small, poorly fitted or top-dose-only effect, or another doubt; inactive means no such curve, though single readings can be large or run the other way. Unless noted, on the % scale 0 is the no-effect control and ±100 the full control effect.

How did O=C(CCCNc1ccccc1)N/N=C/c1cccs1 do in these assays?
ALDH1A1 block: -3.4%

What do the screens show for `CSc1ccccc1Nc1ncnc(N)n1`?
ALDH1A1 block: 7.2%

Results for CN1CCN(c2nc3c(c(=O)n(C)c(=O)n3C)n2Cc2cccc3ccccc23)CC1 ?
HPGD block: -8.3%; PNC assembly inh: 42.0; ALDH1A1 block: 11.2µM*

Results for CCCc1cc(-c2n[nH]c(=S)n2C(C)c2ccccc2)cs1 (stereo not given) ?
HPGD block: 12.6µM*; PNC assembly inh: 28.2; ALDH1A1 block: inconclusive

Results for COc1ccc(C(=O)NNC(=S)NC(=O)c2ccc(Br)o2)cc1OC ?
ALDH1A1 block: 11.7%

What do the screens show for `Cc1ccc(NC(=O)CSc2nnc(C3CC3)n2N)cc1S(=O)(=O)N1CCOCC1`?
ALDH1A1 block: 9.0%

Results for CSc1nnc(-c2ccccc2N=Cc2c(C)[nH]n(-c3ccc4ccccc4c3)c2=O)c(=O)[nH]1 ?
HPGD block: 17.8µM*; PNC assembly inh: -4.8; ALDH1A1 block: inconclusive

What do the screens show for `CN(C(=O)CSC1=NCCS1)c1ccccc1`?
HPGD block: -13.6%; PNC assembly inh: -21.8; ALDH1A1 block: 2.2%

What do the screens show for `CC1(C)CN2C(=O)c3ccccc3C2(C)S1` (stereo not given)?
ALDH1A1 block: 1.2%

What do the screens show for `O=C(COc1ccccc1C(=O)c1cnn(-c2ccccc2)c1)Nc1ccccc1`?
HPGD block: -14.8%; PNC assembly inh: 3.6; ALDH1A1 block: -5.3%

How did CC(=O)N1[C@H](C)C=C[C@]1(Cc1ccccc1)C(=O)NCCN1CCOCC1 do in these assays?
HPGD block: -3.9%; ALDH1A1 block: -1.3%

How did Cc1cc(C(=O)c2ccc(C(C)(C)C)cc2)c(NC(=O)CCl)s1 do in these assays?
HPGD block: 3.6%; PNC assembly inh: -2.4; ALDH1A1 block: 11.2µM*

How did COc1ccc(N(C(=O)CNC(=O)c2cccs2)C(C(=O)NC2CCCC2)c2cccnc2)cc1 (stereo not given) do in these assays?
ALDH1A1 block: 6.3%

How did Cc1cc(CNC(=O)c2cccnc2Cl)c2ccccc2n1 do in these assays?
ALDH1A1 block: -0.3%

Results for N=C1[C@@H](O)[C@]2(I)c3ccccc3N3C(=N)[C@H](O)[C@@H]4c5ccccc5N1[C@@H]4[C@@H]32 ?
HPGD block: 3.98µM*; ALDH1A1 block: -4.0%[13.5 µM]

How did O=C(c1ccccc1)c1nc2ccccc2[nH]c1=O do in these assays?
HPGD block: 25.1µM*; PNC assembly inh: -27.1; ALDH1A1 block: 2.9%

Results for CC1(C)CC(=O)C2=C(C1)c1c(ccc3ncccc13)NC2c1cccs1 (stereo not given) ?
HPGD block: -17.2%; PNC assembly inh: 136.8; ALDH1A1 block: inconclusive

Results for COC(=O)/C=C1/S/C(=N/N=C/c2ccc(N(C)C)cc2)NC1=O ?
HPGD block: -5.0%; PNC assembly inh: 8.6; ALDH1A1 block: 6.0%

Results for Nn1c(Cc2ccccc2F)nnc1SCCOc1ccc(Cl)cc1 ?
HPGD block: inconclusive; PNC assembly inh: 19.7; ALDH1A1 block: inconclusive

How did CC(=O)Nc1cccc(/C(C)=N/NC(=O)c2ccc(CN3CCOCC3)cc2)c1 do in these assays?
ALDH1A1 block: 2.6%

What do the screens show for `c1cncc(-c2nn3c(Cn4cnc5ccccc54)nnc3s2)c1`?
HPGD block: 3.16µM*; PNC assembly inh: -27.8; ALDH1A1 block: 1µM*

How did NC(N)=NC1=NC(=O)/C(=C/c2ccccc2-n2cccn2)S1 do in these assays?
ALDH1A1 block: 0.4%

Results for O=C(CNC(=O)c1ccc(-c2ccccc2)cc1)OCc1c(Cl)cccc1Cl ?
HPGD block: -7.1%; PNC assembly inh: 73.3; ALDH1A1 block: 2.9%

How did CCOc1ccc(-n2nnc3c(=O)n(C/C=C/c4ccccc4)cnc32)cc1 do in these assays?
HPGD block: -18.7%; PNC assembly inh: -88.8*; ALDH1A1 block: 1.4%

What do the screens show for `Cc1cccc(S(=O)(=O)c2c(C)cc(C)nc2Cl)c1`?
ALDH1A1 block: 4.8%

How did C=CCNC(=O)C1CCN(c2ccc(S(=O)(=O)N3CCOCC3)cc2[N+](=O)[O-])CC1 do in these assays?
ALDH1A1 block: 3.6%

Results for COC(=O)c1ccc(C23CC2(C(NP(=O)(c2ccccc2)c2ccccc2)c2ccccc2)C3)cc1 (stereo not given) ?
HPGD block: -19.4%; ALDH1A1 block: 31.6µM*

What do the screens show for `CCOc1ccc(CC(=O)NNC(=S)NC2CCCCC2)cc1OCC`?
HPGD block: -7.2%; PNC assembly inh: 5.3; ALDH1A1 block: 6.9%

Results for COc1ccc(CCN2CCCn3c2nc2c3c(=O)n(Cc3ccccc3F)c(=O)n2C)cc1OC ?
HPGD block: inconclusive; PNC assembly inh: 12.1; ALDH1A1 block: 3.55µM*

How did O=C(CSc1nc2c(sc3ccccc32)c(=O)n1Cc1ccco1)NCC1CCCO1 (stereo not given) do in these assays?
HPGD block: 4.6%; PNC assembly inh: -89.1*; ALDH1A1 block: 17.8µM*

How did COc1cccc(NC(=O)CSc2nc3n[nH]c(C)c3c(=N)n2-c2cccc(OC)c2)c1 do in these assays?
HPGD block: inconclusive; PNC assembly inh: 78.2; ALDH1A1 block: inconclusive

Results for COc1cc(OC)c(C2CC(=O)N3CN(c4ccccc4)CSC3=C2C#N)cc1OC (stereo not given) ?
HPGD block: 10µM*; PNC assembly inh: 11.6; ALDH1A1 block: 8.91µM*
